Where “and” joins values, the source holds several entries; their conditions need not be identical. Equal values may be shown once. Hit rate of the full screen: of about 330,000 compounds, about 2,800 (0.85%) were called active. Many of the other results were omitted from the sample, so actives are more common in it than they were. A number with no mark means an inactive call.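 How the source made its calls: active means mean inhibition across replicates of 60% or more, whatever share of single replicates reaches that level; inconclusive means some that reach 60%, reason not given; inactive means mean inhibition across replicates below 60%.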
Assay: inhibitors of MITF-dependent TRPM1 promoter reporter, primary screen, cell-based, SK-MEL-5, single point, luciferase (AID 488899)
Details: SK-MEL-5 TRPM1 promoter luciferase, 24 h; at 12.5 µM; hits give high values
With `CCCCCCCCCCCCn1ccc(=N)cc1` the inhibition was 80.1% (active). `COC(=O)C1=C(c2ccc(-c3ccccc3)c(F)c2)C[C@@H]2CC[C@H]1N2C(=O)NCc1ccc(F)cc1` gave an inhibition of -8.41%. In the case of `CC1=CC(=Cc2sc3ccccc3[n+]2C)C=C(C)O1`, the inhibition is reported as 69.6% (active). `C[C@]12CCC3C(CC[C@H]4C[C@@H](O)CC[C@]34C)C1C[C@@H](O)[C@H]2O` (stereo not given in full) gave an inhibition of 2.08%. With `N#Cc1ccc(Cn2cc(C(=O)c3ccco3)c3ccccc32)cc1` the inhibition was 12.8%. For `OCC#CC[N+]1(CC#Cc2ccccc2)CCCC1`, the inhibition was 2.94%. Compound `Cc1cc2ccccn2c1C(C[N+](=O)[O-])c1c(F)cccc1Cl` (stereo not given) has an inhibition of 7.17%. In the case of `COC(=O)C1=C(c2cccc(OCc3ccccc3)c2)C[C@@H]2CC[C@H]1N2C(=O)NCc1ccc(Br)cc1`, the inhibition is reported as -1.21%. For `CC(C)c1c(CN(C)C(C)Cc2ccccc2)n(C)n(-c2ccccc2)c1=O` (stereo not given), the inhibition was 9.81%. For `C[C@]12CC[C@H](O)C[C@H]1CC[C@@H]1C2CC[C@]2(C)[C@@H](C3=CC(=O)OC3)[C@@H](O)C[C@]12O` (stereo not given in full), the inhibition was 80.6% (active). `CC1CC=CCC12C(=O)NC(=S)NC2=O` (stereo not given) showed an inhibition of 6.98%. Compound `Cc1cccc(NC(=O)N2CC3CC(C2)c2cccc(=O)n2C3)c1` (stereo not given) has an inhibition of -3.6%. `CN(C)C(=O)NC(O)C(Cl)(Cl)Cl` (stereo not given) showed an inhibition of 8.39%. With `O=C(c1ccccc1)C(O)(CN1CCCCC1)c1ccccc1` (stereo not given) the inhibition was 3.2%. Compound `C[C@]12CCC3C(CC[C@H]4C[C@@H](O)CC[C@]34C)C1CC[C@@H]2O` (stereo not given in full) has an inhibition of 6.32%. In the case of `COC1C(O)C(C)OC(OC2CCC3(C=O)C(CCC4C3CCC3(C)C(C5=CC(=O)OC5)CCC43O)C2)C1O` (stereo not given), the inhibition is reported as 74.9% (active). With `CN(C)C(=O)Oc1cc(OC(=O)N(C)C)cc(C(O)CNC(C)(C)C)c1` (stereo not given) the inhibition was -3.47% and -8.18%. With `CCC(C)(O)C(=O)OC1C(=O)OC2CC3C(C)=CC(=O)C(O)C3(C)C3C4(O)OCC23C1C(C)C4O` (stereo not given) the inhibition was 72.8% (active). With `CCN1c2nc3c(C)cccn3c(=O)c2CC2(C(=O)N(C)C(=O)N(C)C2=O)C1C` (stereo not given) the inhibition was 0.643%. With `CC1C(=O)OC2CCN3CC=C(COC(=O)C(C)(O)C1(C)O)C23` (stereo not given) the inhibition was -1.22%. For `CCOc1ccc(-c2cc(C)[n+](CCN(CC)CC)c(-c3ccc(OCC)cc3)c2)cc1`, the inhibition was 69.6% (active). Compound `O=c1c2ccccc2nc(/C=C/c2ccc(F)cc2)n1-c1ccccc1O` has an inhibition of -2.83%. `NCCc1c[nH]c2ccc(O)cc12` gave an inhibition of 12.6%. For `CC1CNCCN1c1ccc(Cl)cc1` (stereo not given), the inhibition was -17.8%. `CC(=O)N(C1=NCCCS1)c1ccccc1F` showed an inhibition of 6.66%. In the case of `c1ccc(CCN2CCC3(CC2)OCCO3)cc1`, the inhibition is reported as 9.66%. For `Cc1nn(Cc2ccccc2Cl)c(Cl)c1C(=O)OC(C(=O)NC(N)=O)C(C)C` (stereo not given), the inhibition was -9.08%. With `CC12CN3CC(C)(CN(C1)C3c1cccs1)C2` (stereo not given) the inhibition was -13%. Work on `Cn1c(O)c(C=Nc2ccc3c(c2)CCC3)c(=O)n(C)c1=O` yielded an inhibition of -24.2%. In the case of `CC(=O)OC1C2(CC3N4C(=O)C5(CO)SSC4(CC31O)C(=O)N5C)OC(C)C(C)(C)C2=O` (stereo not given), the inhibition is reported as 112% (active). Work on `COC(=O)C1=C(c2ccc3ccccc3c2)C[C@@H]2CC[C@H]1N2C(=O)NCCO` yielded an inhibition of -9.09%. `Cc1ccc(P(=S)(c2ccc(C)o2)N2CCOCC2)o1` gave an inhibition of -0.096%. In the case of `O=C(O)CCn1cc(C=C2C(=O)NC(=S)NC2=O)c(-c2cccc(Br)c2)n1`, the inhibition is reported as 4.06%. With `CC1=C2C(=O)C3C(CC=C4CC(OC5OC(O)C(O)C(O)C5CO)CCC43C)C2CCC12OC1CC(C)CNC1C2C` (stereo not given) the inhibition was 0.655%. With `Fc1ccc(C2N3CCCN23)cc1` (stereo not given) the inhibition was 5.89%.

Reference: PubChem BioAssay AID488899 (Broad Institute, 2010)
